Hits are enriched below; roughly 4.1% of the tested compounds scored in any of these assays.
DAX1 inh-1 = inhibits human nuclear receptor DAX1; AID 504766; inhibition, % at 6.75 µM; HEK293 Gal4-DAX1 luciferase reporter, luminescence; actives 0.99% (n = 340,000); P51843;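 active = inhibition above the mean over all tested compounds plus 3 SD, cut at about 4.2% in these data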;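 also: 0% = DAX1-transfected cells with DMSO and 100% = empty-vector control cells with DMSO; inhibition shows as a rise in luminescence from relieved DAX1 repression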
Target sequence (P51843 207-470 limits assumed): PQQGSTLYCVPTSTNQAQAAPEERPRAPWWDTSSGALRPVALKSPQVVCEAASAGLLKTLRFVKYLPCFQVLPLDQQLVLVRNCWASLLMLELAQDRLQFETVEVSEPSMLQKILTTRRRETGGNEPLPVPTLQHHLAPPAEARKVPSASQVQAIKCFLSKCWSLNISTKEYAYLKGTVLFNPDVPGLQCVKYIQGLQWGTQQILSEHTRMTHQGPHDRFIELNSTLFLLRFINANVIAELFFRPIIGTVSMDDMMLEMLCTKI
ssDAF12 agonist = activators of S. stercoralis DAF-12 nuclear receptor; HEK293 ssDAF-12/GRIP1 lit1-tk-luc reporter, luminescence; % of 3 µM dafachronic acid response; activation, % at 6.8 µM; actives 1% (n = 370,000); AID 652126;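 active = activation above the mean over all tested compounds plus 3 SD, cut at about 0.9% in these data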;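 also: 0% = DMSO-only wells and 100% = 3 µM delta7-dafachronic acid wells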
PolyA inhibitor = blocks polyadenylation in yeast reporter cells; activity score, % at 12 µM; AID 1875; S. cerevisiae SKY197-pL101 polyadenylation reporter, beta-gal luminescence; efflux-impaired pdr1/pdr3 knockout yeast; score 100 = 6 SD above DMSO; actives 0.02% (n = 300,000);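 active = lowest replicate activity score at least 50, where 100 means six control SD above control mean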;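 also: yeast exposed to compound for 9 h at 30 °C; higher score means more reporter readthrough which indicates perturbed polyadenylation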
hgDAF-12 ag = activates the H. glycines DAF-12 receptor ligand-binding domain | HEK293 GAL4-hgDAF12 UAS-luciferase reporter, agonist luminescence; normalized to butyrate control | activation, % at 6.8 µM | actives 1.8% (n = 370,000) | AID 687014;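 active = activation above a cutoff set at the mean of all screened compounds plus 3 SD, cut at about 10% in these data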;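 also: 0% = DMSO wells and 100% = sodium butyrate wells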
hcDAF-12 act = activates DAF-12 receptor from parasite H. contortus; AID 652067; activation, % at 6.8 µM; HEK293 hcDAF-12 lit1-tk-luc reporter, luminescence; 0% DMSO, 100% Δ7-dafachronic acid; actives 1.4% (n = 370,000);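 active = activation above the mean of all tested compounds plus 3 SD, cut at about 5.5% in these data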;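 also: 100% = response to 3 µM Δ7-dafachronic acid high control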
DAX1 inh-2 = DAX1 (NR0B1) inhibition, primary screen | inhibition, % at 6.8 µM | HEK293T StAR-luciferase reporter, SF-1/DAX-1 repression relief | actives 1.1% (n = 370,000);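 active = inhibition above the mean over all tested compounds plus 3 SD, cut at about 3.6% in these data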;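 also: 0% = DAX-1 cells with DMSO and 100% = cells lacking DAX-1 with DMSO; higher inhibition means more luminescence from relief of DAX-1 repression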
The depositor's hits bear a star; nt = no result given.

SMILES	DAX1 inh-1	ssDAF12 agonist	PolyA inhibitor	hgDAF-12 ag	hcDAF-12 act	DAX1 inh-2
CCCC[C@H]1C2CC(OC(=O)NCc3ccc(Cl)cc3)C(C2)[C@H]2CCCCN21 (stereo not given in full)	nt	-1	nt	8	-3	0
O=C(COC(=O)c1cccnc1)Nc1cccc2ccccc12	4.5*	0	2	0	0	0
Nc1nc(NCCCN2CCOCC2)nc(Nc2ccccc2F)c1[N+](=O)[O-]	4.5*	-1	16	-4	-2	0
C/C(=N\NC(=O)c1ccncc1)c1cccc(NC(=O)c2ccc(C(C)(C)C)cc2)c1	0	-1	-1	7	-2	-1
CN(C)c1ccc(N=Nc2ccc(S(N)(=O)=O)cc2)cc1	3	0	4	11*	4	2
C/C(=N\NC(=O)c1[nH]c2c([N+](=O)[O-])cc(C)cc2c1-c1ccccc1)c1cccnc1	0	-1	4	0	0	0
C[C@@H]1CN([C@@H](C)CO)C(=O)CCCn2cc(nn2)CO[C@H]1CN(C)C(=O)Cc1ccccc1	nt	-1	nt	-1	0	0
Cc1ccc(C(=O)N2CCC(C(=O)NC3CCCC3)CC2)cc1	4.3*	0	3	-1	0	0
CN1CCCCC(NC(=O)C23CC4CC(CC(C4)C2)C3)C1=O (stereo not given)	nt	-1	nt	0	0	0
Cc1c(Cl)cccc1N=c1c([N+](=O)[O-])nn(-c2ccccc2)n1O	0	0	-2	2	5.6*	0
CC(=O)NC(c1ccccc1)c1nc(-c2ccc(F)c(Cl)c2)cs1 (stereo not given)	nt	-2	nt	-2	0	-2
COc1ccccc1NS(=O)(=O)c1cccc(C(=O)NCC2(N3CCCCC3)CCCCC2)c1	1	-1	nt	0	0	4.0*
CC(=O)OC(C(=O)Nc1nccs1)c1ccccc1 (stereo not given)	3	-1	-2	-1	0	1
CN(C)S(=O)(=O)c1cccc(C(=O)N2CCN(C(=O)C3CCCO3)CC2)c1 (stereo not given)	2	-1	nt	-1	0	3.8*
COc1ccc(NC(=S)N/C(=N/S(=O)(=O)c2ccc(C)cc2)c2ccccc2)cc1	0	0	5	5	1	2
Cc1nc(NC(=O)c2ccc(Br)o2)ccc1Br	0	0	-5	5	4	4.0*
COc1ccc(C(=O)O/N=C2\C(=O)N(C)c3ccccc32)cc1	1	0	-10	1	1	0
O=c1c2ccccc2oc2cc(-c3ccc4[nH]ccc4c3)ccc12	-2	0	-15	11*	3	0
Cc1ccc([N+](=O)[O-])cc1NC(=O)C1CCCC1	0	5.5*	9	1	-1	1
O=C(CSc1nc2c([nH]c3ccccc32)c(=O)n1-c1cccc(Cl)c1)N1CCOCC1	0	-1	10	-1	3	-1
COc1ccc(OC)c(CN2C(=O)CCCC2(C)c2nnnn2C2CCCC2)c1 (stereo not given)	nt	-1	nt	3	0	0
O=S(=O)(c1cccnc1)N1CCCC(Nc2ccc(F)c(F)c2)C1 (stereo not given)	2	-1	nt	-3	-2	-1
c1ccc2c(c1)Cn1nnnc1-2	1	nt	-10	nt	nt	nt
c1ccc2c(c1)Cn1c-2nc2ccccc21	1	0	-7	13*	6.0*	3
CCOC(=O)C1CCN(C(=O)c2cc(COc3ccc(OC)c4ccccc34)on2)CC1	1	0	-8	12*	6.3*	1
SMILES	DAX1 inh-1	ssDAF12 agonist	PolyA inhibitor	hgDAF-12 ag	hcDAF-12 act	DAX1 inh-2
CCC(=O)Nc1cccc(NC(=O)c2cc3ccccc3o2)c1	3	-1	11	11*	2	3
O=C(COc1ccccc1)NNc1nc2c(F)cc(F)cc2s1	-1	-1	-3	-2	1	0
O=C(OCC#CCSc1nnc(-c2cccc3ccccc23)o1)c1ccsc1	nt	-1	nt	11*	1	nt
CCN1C(=S)SC(=O)C1=C1C=C(C)N(CCO)C(C)=C1	4	0	-26	12*	2	3.8*
COc1cccc(CNC(=O)C[C@H]2CC[C@H]3[C@@H](COc4ccc(NC(=O)c5cccs5)cc4C(=O)N3C)O2)c1	nt	-1	nt	7	-1	0
COc1cccc(NC(=O)c2cnc(SC)nc2)c1	0	1.3*	2	3	4	0
O=C(Cc1ccccn1)c1ccccc1	0	-2	6	0	-1	0
N#C/C(=C/c1ccc(-c2ccccc2[N+](=O)[O-])o1)C(N)=O	0	-1	10	1	0	0
COC(=O)C1CN(CCc2ccccc2)CCS(=O)(=O)N1Cc1ccccc1F (stereo not given)	nt	-1	nt	0	-3	-1
O=C(OCc1cn(Cc2cccc(Cl)c2)nn1)N1CCOCC1	nt	0	nt	4	0	-1
CCCSc1nc2cc(C)c(C)cc2n1CC(O)CO (stereo not given)	-1	-1	14	4	0	0
CCC(CC)CN1CCC(CN2C(=S)NC[C@@H]2CC(C)C)CC1	1	-1	nt	1	0	3.7*
CN(C)c1ccc2c(c1)C(=NO)c1ccccc1-2	4.4*	nt	nt	nt	nt	nt
CC(C)(C)NC(=O)CSc1nnc(-c2ccccn2)n1Cc1ccccc1	-1	0	-13	-1	-2	-1
CC(CO)(CO)NC(=O)c1ccc(C#Cc2cccc(F)c2)cn1	nt	0	nt	7	0	0
Clc1ccccc1CSc1nc2ccncc2[nH]1	-1	0	-6	12*	4	3
Cc1ccc(S(=O)(=O)N2CCC(=O)N(C(COCc3ccc(Cl)cc3Cl)Cc3ccccc3)CC2)cc1 (stereo not given)	5.3*	-2	-8	3	-1	-1
Nc1nnc(-c2ccccc2F)s1	nt	-1	16	3	1	1
COc1ccc(CNC(=O)[C@@H](NC(=O)C2CCN(C(=O)[C@@H](N)CCSC)CC2)C(C)C)cc1	5.9*	-1	-14	-3	-1	0
CCN(CC)CC(O)Cn1c(-c2cccc(Cl)c2)nc2cc(C)c(C)cc21 (stereo not given)	4.2*	-1	15	2	2	1
COCCn1c(C)cc(C(=O)COC(=O)c2ccc(Br)o2)c1C	5.4*	-1	-10	1	1	1
Cc1noc(C)c1-c1nc(CS(=O)(=O)c2ccc(Cl)cc2)no1	-1	-2	-4	2	0	0
